Laboratory results taken from PubChem BioAssay.
Active and inactive are the calls of the source.

system: XIP peptide (Xip251-270) binding; test: XIP fragment 251-270 binding compounds – biochemical, small-molecule microarray, fluorescence 635/667 nm, 0.1 µg/mL protein, primary screen (AID 1182); conditions: fluorescent protein binding, 635 nm, higher = more signal, called active from +8 up or from −8 down

Composite z-score, inactive:
CC(C)=NOCc1cccc(-c2cc(-c3ccccc3)no2)c1 1.13
O=C1[C@H]2[C@H]3[C@H](O)[C@H](O)CC(=NOC[C@@H](O)COCc4ccco4)[C@H]3CC[C@H]2C(=O)N1Cc1ccc2c(c1)OCO2 0.525
O=C1C[C@@H](O)[C@@H](O)[C@@H]2[C@@H]3C(=O)N(C4CCCCC4)C(=O)[C@@H]3CC[C@H]12 -0.149
C[C@@H]1CCC2C(=O)N(Cc3ccccc3)C[C@@H](O)CN2[C@H]1c1ccc(Br)cc1 (stereo not given in full) 1
CCOC(=O)CCN1C(=O)[C@H]2[C@H]3[C@H](O)[C@H](O)CC(=NOCc4ccccc4)[C@@H]3CC[C@H]2C1=O 0.204
O=C1[C@H]2[C@H]3[C@H](O)[C@H](O)CC(=NOC[C@@H](O)COCc4ccco4)[C@H]3CC[C@H]2C(=O)N1C1CCCCC1 -0.26
COc1ccc(OC[C@H]2Cc3c(-c4ccccc4)nc4c(c3CO2)CN(CCOc2ccccc2)CC4)cc1 1.22
CCOC(=O)[C@H](Cc1ccccc1)NC(=O)CCC1CC(OC(=O)NCCc2ccc(F)cc2)CC2(CCCC(COC(=O)NCC(c3ccccc3)c3ccccc3)O2)O1 (stereo not given in full) -0.295
C#CCCCON=C1C[C@@H](O)[C@@H](O)[C@@H]2[C@@H]3C(=O)N(CCC(=O)OCC)C(=O)[C@@H]3CC[C@@H]12 -0.349
CCCC[C@@H](O)C1=C(C)C[C@H]2C(=O)N(Cc3ccccc3)C(=O)[C@H]2[C@H]1CO -0.38
